This is a sample that favours compounds with a hit; in the whole collection about 3% have one here.
SARS PLP yeast: qHTS of Yeast-based Assay for SARS-CoV PLP. S. cerevisiae expressing SARS-CoV PLpro, growth rescue. Potency, µM (highest dose often 32.9 µM), without a hit: at the top dose activity, positive = growth rescue, usual class: activators. hit rate 0.19% among 330,000. AID 485353, 2010; calls by dose curve; also: 0% is about no effect; nearly all actives have a fitted effect of over 55% in size
Sm TGR inh: qHTS Assay for the Inhibitors of Schistosoma Mansoni Peroxiredoxins; purified TGR, DTNB reduction, TNB absorbance 405 nm; Potency, µM (titrated, usually from 114 µM), without a hit: top-dose activity change, negative = inhibition, hits mostly inhibitors; hit rate 3% among 360,000; AID 485364, 2010; active = well fitted inhibition curve with a large enough effect; inconclusive = small, poorly fitted or top-dose-only effect; inactive = no such curve, though single readings can be large or run the other way; also: % is scaled to controls: 0 for no effect and ±100 for the full control effect; nearly all actives have a fitted effect of over 60% in size
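Kinetic colorimetric format: TGR-catalysed, NADPH-driven DTNB reduction monitored via TNB absorbance. Enzyme dispensed at 20 nM; compound exposure 15 min at room temperature before reaction start.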
Numbers without * were called inactive; ? = inconclusive; nt = not tested or not shown; [ ] = dose if it differs, or a comment. Potency is read from the fitted curve at half-maximal effect.

SMILES	SARS PLP yeast	Sm TGR inh
CCOC(=O)c1ccc(N2C(=O)CC(SCC(N)C(=O)OCC)C2=O)cc1 (stereo not drawn)	-16%	14µM*
CCOc1ccc(N2C(=O)/C(=C\c3cccs3)C(=O)NC2=S)cc1	1%	8.9µM*
N#C/C(=C\c1ccc(N2CCOCC2)o1)C(=O)NCC1CCCO1 (stereo not drawn)	-1%	3%
COC(=O)CCn1c(C)cc(C(=O)COc2ccccc2C(N)=O)c1C	-5%	-13%
Cc1cccc(C(=O)Nc2cccc(NC(=O)c3ccccc3)c2)c1	4%	-5%
Cc1ccccc1CN1C(=O)c2ccccc2Sc2ccc(C(=O)NCc3ccccc3)cc21	nt	14%
COc1ccc(CN2CCN(C(=O)c3cc(OC)c(OC)c(OC)c3)CC2)cc1OC	-19%	-19%
O=C(c1ccccc1)c1ccccc1NC(=O)c1ccccc1C(=O)O	nt	2%
COC(=O)C1=C(C)N(Cc2ccco2)C(=O)N[C@@H]1c1cccc(C(F)(F)F)c1	18%	28µM*
Cc1cccc(N2CCN(C(=O)C3CC(=O)N(c4ccc5c(c4)OCCO5)C3)CC2C)c1 (stereo not drawn)	6%	45µM*
CC1(C)Cc2c(C#N)c(N3CCN(C(=O)c4ccccc4)CC3)nc(-c3ccco3)c2CS1	0%	3.2µM*
Cc1ccc(CNC(=O)CCc2c(C)nc3c4c(C)cc(C)nc4nn3c2C)cc1	nt	4%
CCOC(=O)C1CCCN(Cc2cc(Br)c(OC)cc2OC)C1 (stereo not drawn)	-2%	-1%
COc1ccccc1CNC(=O)CCCn1c(=O)c2ccccc2n(CC(=O)Nc2c(C)cc(C)cc2C)c1=O	nt	0%
COc1ccccc1NC(=O)CSc1nnc(COc2ccc(Cl)cc2)n1Cc1ccco1	-8%	?
CCCCOC(=O)c1ccc(Nc2nc3ccccc3c3nnc(C)n23)cc1	nt	33%
COc1ccc(-c2nnc3ccc(SCC(=O)NCc4ccco4)nn23)cc1	4%	40µM*
CCc1ccc(NS(=O)(=O)c2c(-c3ccccc3)csc2C(=O)OC)cc1	nt	-3%
Cc1nc(SC(C)C(=O)Nc2ccccc2Cl)cc(-c2ccccc2)n1 (stereo not drawn)	nt	-1%
Cc1cc(C)nc(SC(C)C(=O)Nc2ccc(S(N)(=O)=O)cc2)n1 (stereo not drawn)	-5%	1%
O=C(NCc1ccco1)C1CCCCC1	0%	nt
O=C(O)c1cccc(NC(=O)c2ccc(N3C(=O)c4ccc(C(=O)Nc5cccc(C(=O)O)c5)cc4C3=O)cc2)c1	6%	4%
O=C(O)CSc1nnc(CSc2nc3ccccc3s2)n1-c1ccccc1	5%	44%
COc1cc2c(cc1NC(=O)CSc1nnc(Cc3cccs3)n1Cc1ccco1)oc1ccccc12	19%[6.58 µM]	-17%
CCOc1ccc(C(c2c(O)nc(SC)n(C)c2=O)c2c(O)nc(SC)n(C)c2=O)cc1	4%	16µM*
SMILES	SARS PLP yeast	Sm TGR inh
COc1ccc(N2C(=O)CC(N3CCC(c4nc5ccccc5[nH]4)CC3)C2=O)cc1 (stereo not drawn)	-33%	40µM*
O=C(CSc1ccc2nnc(CCNC(=O)c3ccccc3)n2n1)NCc1ccco1	-1%	42%
CS(=O)(=O)CCC(C(=O)Nc1cccc(C(F)(F)F)c1)N1Cc2ccccc2C1=O (stereo not drawn)	nt	-6%
CC(=O)n1cc([C@H]2C=C(C(=O)N3CCN(Cc4ccc5c(c4)OCO5)CC3)O[C@@H](OCc3ccc(CO)cc3)C2)c2ccccc21	0%	-11%
CCCC1=C(C(=O)OCC)C(c2ccco2)C(C#N)=C(N)O1 (stereo not drawn)	1%	32µM*
Cc1ccc(/C=N/NC(=O)C2COc3ccccc3O2)s1 (stereo not drawn)	-1%	-3%
O=C(Nc1cccc(N2C(=O)C=CC2=O)c1)c1cccs1	-44%	0.4µM*
COc1cccc(-n2nnnc2S(C)(=O)=O)c1	-51%	2.8µM*
Cn1ccnc1Sc1cc(Cl)ccc1[N+](=O)[O-]	-1%	2%
O=C1c2cccnc2C(Nc2ccccc2Br)N1Cc1ccco1 (stereo not drawn)	2%	22µM*
CC(=O)Nc1ccc(SC[C@H](c2ccccc2)N2CCN(CCc3ccccc3)CCC2=O)cc1	1%	14µM*
COc1ccc(C2=NOC(C(=O)Nc3ccc4c(c3)OCCO4)C2)cc1OC (stereo not drawn)	0%	32µM*
Oc1ccc(/C=N/NC(=S)Nc2cccnc2)cc1	-1%	-28%
O=C1CC(=O)CC(c2ccccc2)C1	-6%	-7%
CN(C)CCNc1nc(-c2ccco2)c2c(c1C#N)CC(C)(C)OC2	1%	-2%
Cc1ccc2[nH]c(=O)c3cc(C(=O)N4CCN(c5ccccc5)CC4)sc3c2c1	nt	-3%
O=C(c1cc(-c2ccco2)nn1-c1cccc(Cl)c1)N1CCCCC1	29%	7.1µM*
CCCCN(CC)C(=O)CCn1c(=O)c2cccn2c2cccnc21	nt	1%
Cc1occc1C(=O)NCCc1ccc(Cl)cc1	-13%	22µM*
